Active and inactive are the calls of the source.

Assay [1] can be described thus: optical density shifts of acrAB sulA E. coli – strain DRC41, OD650, 48 h, E. coli filamentation inducer project, primary screen (AID 1152).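 Further: E. coli MC1000 strain DRC41 lacking acrAB efflux pump and sulA.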 To be noted: higher = more signal, called active from +8 up or from −8 down.
Assay [2] is described as follows: probe aLefty1 binding on compound microarray – biochemical, small-molecule microarray, 635/667 nm fluorescence, primary screen (AID 1153).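 Further: score merges spot fluorescence with signal-to-noise ratio from the scanned slide images.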 The note with it: higher = more signal.
A short description of assay [3]: plasmodial surface anion channel blockers, osmotic lysis – cell-based, P. falciparum Indochina, OD700, 1 h, primary screen (AID 1154). To be noted: P. falciparum Indochina infected RBC osmotic lysis, higher = more signal, called active from +8 up or from −8 down.
Assay [4] in a line: plasmodial surface anion channel blockers, osmotic lysis – cell-based, P. falciparum Indochina, OD700, 2 h, primary screen (AID 1155).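 Further: lysis reports solute entry through the parasite surface anion channel PSAC.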 To be noted: P. falciparum Indochina infected erythrocytes, higher = more signal, called active from +8 up or from −8 down.
Assay [5] is described as follows: changes in parasitized red cell lysis, either direction – P. falciparum Indochina, OD700, 3 h, PSAC antagonist project, primary screen (AID 1156). The note with it: P. falciparum-infected erythrocytes, osmotic lysis, higher = more signal, called active from +8 up or from −8 down.
Assay [6] can be described thus: plasmodial surface anion channel blockers, osmotic lysis – cell-based, P. falciparum Indochina, OD700, 18 h, primary screen (AID 1157). The note with it: P. falciparum Indochina infected erythrocytes, osmotic lysis OD700, 18 h; higher = more signal, called active from +8 up or from −8 down.
A short description of assay [7]: S6 kinase pathway phospho-S6 level changes – cell-based, A549, cytoblot, luminescence, serum-stimulated, primary screen (AID 1158).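 Further: serum-stimulated A549 lung adenocarcinoma cells; signal is phosphorylated S6 detected by cytoblot immunostaining with HRP secondary.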 To be noted: 5 h, higher = more signal.
Assay [8] addresses NADPH oxidase 2 (Homo sapiens) (UniProt P04839). The experiment in a line: compounds shifting NOX2 Amplex Red fluorescence – cell-based, HEK293-NOX2, PMA-stimulated, NOX inhibitor project, primary screen (AID 1159). Further: test concentration not given here. To be noted: 45 min, higher = more signal, called active from +8 up or from −8 down.
For assay [9], the target named is NADPH oxidase 4 (Homo sapiens) (UniProt Q9NPH5). The experiment in a line: compounds shifting NOX4 Amplex Red fluorescence – cell-based, HEK293-NOX4, tetracycline-induced, NOX inhibitor project, primary screen (AID 1160). To be noted: HEK293-NOX4, Amplex Red H2O2 fluorescence, 45 min; higher = more signal, called active from +8 up or from −8 down.
Sequence of NADPH oxidase 4 (Homo sapiens) (Q9NPH5 whole entry, looked up): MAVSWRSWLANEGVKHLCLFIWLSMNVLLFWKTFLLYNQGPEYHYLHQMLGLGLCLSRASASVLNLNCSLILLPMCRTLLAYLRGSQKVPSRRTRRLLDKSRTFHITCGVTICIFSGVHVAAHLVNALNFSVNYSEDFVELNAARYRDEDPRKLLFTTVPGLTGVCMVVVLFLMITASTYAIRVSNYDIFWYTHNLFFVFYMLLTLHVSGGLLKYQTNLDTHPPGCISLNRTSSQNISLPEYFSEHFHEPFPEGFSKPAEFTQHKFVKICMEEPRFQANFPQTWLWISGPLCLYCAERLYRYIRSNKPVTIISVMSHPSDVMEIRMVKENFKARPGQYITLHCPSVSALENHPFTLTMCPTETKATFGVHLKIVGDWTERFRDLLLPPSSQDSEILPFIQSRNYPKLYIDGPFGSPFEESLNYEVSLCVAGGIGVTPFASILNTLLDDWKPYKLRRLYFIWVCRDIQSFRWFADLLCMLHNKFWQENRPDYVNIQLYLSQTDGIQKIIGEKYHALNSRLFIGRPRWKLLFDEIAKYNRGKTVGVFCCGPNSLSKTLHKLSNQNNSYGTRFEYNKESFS
Assay [10] has as its target NADPH oxidase 5 (Homo sapiens) (UniProt Q96PH1). The experiment in a line: compounds shifting NOX5 Amplex Red fluorescence – cell-based, HEK293-NOX5, NOX inhibitor project, primary screen (AID 1161). The note with it: HEK293-NOX5, ionomycin, 45 min, higher = more signal.

Sequence of NADPH oxidase 2 (Homo sapiens) (P04839 whole entry, looked up): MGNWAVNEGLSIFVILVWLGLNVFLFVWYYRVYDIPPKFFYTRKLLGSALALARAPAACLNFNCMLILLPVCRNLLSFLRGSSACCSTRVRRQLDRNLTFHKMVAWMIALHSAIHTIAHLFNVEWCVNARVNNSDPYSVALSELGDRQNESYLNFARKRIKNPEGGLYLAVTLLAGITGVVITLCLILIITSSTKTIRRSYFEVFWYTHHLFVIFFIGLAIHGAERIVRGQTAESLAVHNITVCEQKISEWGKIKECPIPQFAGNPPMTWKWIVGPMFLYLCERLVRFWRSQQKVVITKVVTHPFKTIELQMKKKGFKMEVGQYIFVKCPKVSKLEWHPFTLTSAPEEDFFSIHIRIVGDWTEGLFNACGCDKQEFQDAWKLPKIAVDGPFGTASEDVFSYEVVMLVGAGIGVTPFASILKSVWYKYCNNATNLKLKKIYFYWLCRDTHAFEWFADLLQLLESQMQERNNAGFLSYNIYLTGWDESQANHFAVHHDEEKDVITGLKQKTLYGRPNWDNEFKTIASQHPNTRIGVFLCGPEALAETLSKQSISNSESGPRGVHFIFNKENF
Sequence of NADPH oxidase 5 (Homo sapiens) (Q96PH1 whole entry, looked up): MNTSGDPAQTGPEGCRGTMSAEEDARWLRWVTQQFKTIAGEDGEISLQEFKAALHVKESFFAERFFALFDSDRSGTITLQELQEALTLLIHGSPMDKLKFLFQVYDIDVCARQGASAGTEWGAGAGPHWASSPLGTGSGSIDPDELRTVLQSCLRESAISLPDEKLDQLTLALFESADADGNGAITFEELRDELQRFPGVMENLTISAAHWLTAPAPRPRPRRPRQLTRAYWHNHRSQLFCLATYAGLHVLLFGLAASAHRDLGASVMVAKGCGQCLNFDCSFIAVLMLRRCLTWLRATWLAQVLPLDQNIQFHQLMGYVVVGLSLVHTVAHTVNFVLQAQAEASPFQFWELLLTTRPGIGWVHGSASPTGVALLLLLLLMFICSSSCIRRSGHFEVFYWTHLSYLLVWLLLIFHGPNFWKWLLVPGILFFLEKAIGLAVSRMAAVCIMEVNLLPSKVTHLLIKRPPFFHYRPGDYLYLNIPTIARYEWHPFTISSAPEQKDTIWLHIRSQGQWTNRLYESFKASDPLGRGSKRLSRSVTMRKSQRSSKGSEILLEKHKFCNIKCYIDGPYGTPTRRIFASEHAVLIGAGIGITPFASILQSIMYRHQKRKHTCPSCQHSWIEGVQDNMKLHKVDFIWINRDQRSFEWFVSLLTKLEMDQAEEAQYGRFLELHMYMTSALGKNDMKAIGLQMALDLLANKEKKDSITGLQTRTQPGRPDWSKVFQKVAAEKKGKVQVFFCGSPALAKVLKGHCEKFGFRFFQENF

For `COc1ccc(C#Cc2ccc3c(c2)[C@]2(C(=O)N3)[C@H](C(=O)NC[C@H](O)c3ccccc3)[C@H]3C(=O)O[C@H](c4ccccc4)[C@H](c4ccccc4)N3[C@@H]2c2ccc(OCCO)cc2)cc1`, the z-score in [1] was -0.877 (inactive); in [3], 2.93 (inactive); in assay [4], 1.97 (inactive); in [5], -0.0845 (inactive); in assay [6], 1.52 (inactive); in assay [7], -0.321. Also, the z-score in assay [8] was 1.4 (inactive); in assay [9], -1.22 (inactive); in assay [10], 0.636. This compound also had a composite z-score in assay [2] of 0.0711.
On to `COCC1=C2[C@@H](CCc3ccccc3)OB(O)C[C@@H]2[C@@H]2C(=O)N(Cc3ccccc3)C(=O)[C@@H]2C1`, for which the z-score in [1] is -0.536 (inactive); in assay [3], 1.75 (inactive); in assay [4] it was -0.0799 (inactive); in [5], -0.558 (inactive); in [6] it was 0.0831 (inactive); in [7], 0.533. The z-score in assay [8] is -0.0858 (inactive); in assay [9], 0.552 (inactive); in [10] it was 0.974. Moreover, the composite z-score in assay [2] was -0.0573.
In the case of `CN1C(=O)C2C=CC(C(O)c3ccccn3)N(Nc3ccccc3)C2C1=O` (stereo not given), the z-score in assay [1] was -0.434 (inactive); in assay [3] it was 0.844 (inactive); in assay [4], 1.09 (inactive); in assay [5], -0.197 (inactive); in assay [6], 1.12 (inactive); in [7], -0.669. Besides, the figures for the z-score in assay [8], in assay [9] and in [10] were -1.35 (inactive), -4.52 (inactive) and -2.9, respectively. In addition, the composite z-score in assay [2] is -0.093.
For the compound `O=C1N(CCS(=O)(=O)c2ccccc2)Cc2ccccc2C[C@]12N=C(c1ccc(OCCCO)cc1)O[C@@H]2c1ccccc1`, the z-score is 0.697 (inactive) in [1]; 22.2 (active) in [3]; 8.54 (active) in [4]; 0.443 (inactive) in [5]; 0.427 (inactive) in [6]; 2.67 in assay [7]. Also, the z-score in assay [8] was -0.282 (inactive); in assay [9] it was 1 (inactive); in assay [10], -0.517. For the same compound, the composite z-score in assay [2] stood at 1.66.
As for `COCC(=C=CC[C@@H](O)c1ccc(CO)o1)CCO`, the z-score in [1] is 2.61 (inactive); in assay [3] it was 1.6 (inactive); in assay [4] it was -0.908 (inactive); in assay [5], -0.949 (inactive); in assay [6], -1.11 (inactive); in assay [7] it was 3.11. Moreover, the z-score in assay [8] was -1.84 (inactive); in assay [9] it was -0.922 (inactive); in [10], -1.06. Also, the composite z-score in [2] was -0.205.
As for `CC(C)c1ccc(NN2C(C(O)c3ccc(N(C)C)cc3)C=CC3C(=O)N(c4ccccc4)C(=O)C32)cc1` (stereo not given), the z-score in assay [1] is -0.448 (inactive); in assay [3] it was 1.72 (inactive); in assay [4], 1.05 (inactive); in assay [5], 0.655 (inactive); in assay [6], 1.32 (inactive); in assay [7], -0.183. Further, the z-score in assay [8] is -1.14 (inactive); in [9], -0.983 (inactive); in assay [10], -2.39. In addition, in assay [2], the composite z-score was determined as 0.544.
`CCCCC=C[C@@H](NC(=O)c1ccc(C(=O)OC)cc1)c1ccccc1`: the z-score in [1] is -1.63 (inactive); in [3], 2.85 (inactive); in [4], 0.589 (inactive); in assay [5] it was 0.63 (inactive); in [6], 0.569 (inactive); in [7], 0.12. The z-score is -1.88 (inactive) in assay [8], -3.48 (inactive) in assay [9] and 0.0463 in assay [10]. Moreover, the composite z-score in assay [2] is 0.317.
For `O=C1O[C@@H](c2ccccc2)[C@@H](c2ccccc2)N2[C@@H](c3ccc(O)cc3)[C@]3(C(=O)Nc4ccc(C#CC5=CCCCC5)cc43)[C@@H](C(=O)O)[C@H]12`, the z-score in assay [1] was 4.17 (inactive); in [3] it was -2.7 (inactive); in assay [4] it was -2.38 (inactive); in [5], -9.62 (active); in assay [6], -3.16 (inactive); in assay [7], 3.05. Also, the z-score was 0.896 (inactive) in assay [8], -2.76 (inactive) in [9] and -1.01 in [10]. The composite z-score in assay [2] is 0.112.
With `Cc1ccc([C@H]2[C@H](C(=O)O)[C@H](Sc3ccccc3)[C@@H](C(C)C)N2S(=O)(=O)c2ccc(C)cc2)cc1`, the z-score is -1.51 (inactive) in assay [1]; 1.09 (inactive) in [3]; 0.456 (inactive) in assay [4]; -0.922 (inactive) in assay [5]; 0.781 (inactive) in assay [6]; -0.137 in assay [7]. For the same compound, the z-score in assay [8] was 1.01 (inactive); in assay [9], 0.349 (inactive); in [10], 1.16. The same compound gave a composite z-score in assay [2] of -0.0675.
On to `CCN(CC)c1ccc(N2CC=CC34O[C@@H]5/C=C\CCCOC(=O)C5[C@H]3C(=O)N(C(CO)C(C)C)[C@@H]4C2=O)cc1` (stereo not given in full), for which the z-score is -0.522 (inactive) in assay [1]; 1.38 (inactive) in assay [3]; 0.486 (inactive) in assay [4]; 0.883 (inactive) in assay [5]; 0.648 (inactive) in [6]; -0.713 in assay [7]. The z-score was 0.0116 (inactive) in assay [8], 0.337 (inactive) in [9] and 0.492 in assay [10]. In assay [2], this compound gave a composite z-score of -0.137.
With `O=C(O)[C@@]1(Cc2ccccc2)N=C(c2ccc(OCCCO)cc2)O[C@H]1c1ccccc1`, the z-score in [1] was 0.922 (inactive); in assay [3], 3.67 (inactive); in [4], 0.132 (inactive); in assay [5], -0.466 (inactive); in assay [6], 0.445 (inactive); in assay [7], -0.134. Further, the z-score was 0.18 (inactive) in [8], 0.864 (inactive) in assay [9] and 1.33 in assay [10]. The compound further had a composite z-score in assay [2] of -0.251.
Regarding `CC(C)N1C(=O)c2ccccc2[C@@H](C(=O)NCCCN(C)C)[C@@H]1c1ccc(CO)cc1`, the z-score in assay [1] was -0.534 (inactive); in [3], 2.45 (inactive); in [4], -0.0098 (inactive); in assay [5], 2.5 (inactive); in assay [6], 0.181 (inactive); in assay [7], -0.0692. The z-score in [8] was 1.08 (inactive); in [9] it was -0.858 (inactive); in [10], -1.54. The same compound registered a composite z-score in [2] of 1.17.
Regarding `N#Cc1ccc(NN2C(C(O)C3CCCCC3)C=CC3C(=O)N(c4ccccc4)C(=O)C32)cc1` (stereo not given), the z-score was -1.35 (inactive) in assay [1]; 13.2 (active) in assay [3]; 2.67 (inactive) in assay [4]; 3.79 (inactive) in assay [5]; 1.49 (inactive) in assay [6]; -0.911 in [7]. In addition, the z-score in assay [8] was -2.02 (inactive); in assay [9], -3.88 (inactive); in assay [10] it was -3.01. In addition, the composite z-score in [2] stood at 0.545.

These data come from PubChem BioAssay.
